# High-throughput results: PubChem, several laboratories
# Sampled rows, rich in hits. Any-hit rate of the full collection: about 4.5%.
# PfHsp90 yeast 2 – growth inhibition of PfHsp90-expressing yeast, primary screen, antimalarial PfHsp90 inhibitor project, S. cerevisiae, BacTiter-Glo luminescence, single point, set 2; 310,000 tested, 0.32% active; AID 504621, 2011; BacTiter-Glo ATP, 48 h; yeast lacking PDR1 and PDR3 efflux regulators; inhibition, % at 9.4 µM;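 active means every replicate shows inhibition above about 80%, whatever the replicate mean, limit read from the data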;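 further: 0% = DMSO neutral controls and 100% = 20 µM radicicol positive controls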
# NALP3 yeast inh – NALP3 inflammasome inhibitors in reconstituted yeast, primary screen, luminescence, uHTS; Yeast reconstituted NLRP3/ASC/caspase-1, beta-gal luminescence, 24 h; inhibition, % at 10 µM; 330,000 tested, 0.39% active; AID 2825, 2010;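 active means inhibition of 50% or more; inactive means inhibition below 50%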;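 further: plate controls were induced DMSO wells for no effect and uninduced yeast grown without galactose for full effect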
# SKKanGAS inh – S. pyogenes SKKanGAS growth inhibitors in kanamycin, primary screen, streptokinase expression inhibitor project, SKKanGAS strain, BacTiter-Glo luminescence; 300,000 tested, 1.3% active; 6 h; inhibition, % at 7.5 µM;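 active means mean replicate score, as percent of positive control median, at least 50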;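 further: strain carries kanamycin resistance gene driven by streptokinase promoter and grows in 40 µg/ml kanamycin; loss of luminescence reflects streptokinase promoter inhibition or plain growth inhibition; 0% = median of DMSO wells and 100% = positive control at its reference dose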
# tim10-1 inh – growth inhibitors of tim10-1 mutant yeast, primary screen, luminescence, uHTS | S. cerevisiae tim10-1 ts strain growth, BacTiter-Glo, 24 h | inhibition, % at 20 µM | 330,000 tested, 2.2% active;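 active means inhibition of at least 40%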;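 further: mutant grown at 25 °C; 0% = DMSO wells with yeast and 100% = wells holding no yeast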
# tim23-1 inh – growth inhibitors of tim23-1 mutant yeast, primary screen, luminescence, uHTS | S. cerevisiae tim23-1 growth, BacTiter-Glo luminescence, 24 h | inhibition, % at 20 µM | 330,000 tested, 1.3% active;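 active means growth inhibition of the mutant yeast at or above 50%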;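 further: temperature-sensitive mutant grown at 25 °C; plate controls were DMSO-treated mutant yeast for no effect and medium wells lacking yeast for full effect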
# TIM10 inh – growth inhibitors of isogenic TIM10 control yeast, primary screen, counter-screen for tim10-1 yeast inhibitor project, luminescence, uHTS; S. cerevisiae TIM10 strain growth, BacTiter-Glo luminescence, 24 h; inhibition, % at 10 µM; 330,000 tested, 1.4% active;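 active means inhibition of 40% or more at the single tested concentration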;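 further: wild-type TIM10 isogenic control strain grown at permissive 25 °C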
# tim10 confirm – growth inhibitors of wild-type TIM10 yeast, confirmation, counter-screen for tim10-1 synthetic lethality project, single concentration, luminescence, S. cerevisiae; shares compounds with TIM10 inh; S. cerevisiae tim10 strain growth, BacTiter-Glo luminescence, 24 h; inhibition, % at 10 µM; 4,600 tested, 63% active;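 active means inhibition of yeast growth at or above a set limit in either of two replicates at 10 µM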;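 further: this counterscreen used the strain with wild-type TIM10; 0% = yeast with DMSO and 100% = medium wells lacking yeast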
# An asterisk follows results filed as active; x = no result given.
SMILES,PfHsp90 yeast 2,NALP3 yeast inh,SKKanGAS inh,tim10-1 inh,tim23-1 inh,TIM10 inh,tim10 confirm
CN(C)/C=C1\C(=O)Nc2ccccc21,x,7,-4,-16,6,1,x
N/C(=N\OC(=O)c1ccc2c(c1)OCO2)c1ccc(Cl)cc1,16,46,2,33,47,48*,46*
O=C(N/N=C/c1ccncc1)c1cc2ccccc2o1,6,9,-1,8,48,43*,36*
COc1ccc(-c2nnc(C(C)Nc3cccc(C(=O)NC4CC4)c3)o2)cc1 (configuration not stated),11,26,x,-10,6,7,x
COc1ccc(-c2noc(Cn3cc(S(=O)(=O)N4CCCC4)ccc3=O)n2)cc1,13,20,x,-13,-5,2,x
CCCNC(=O)C1CN(S(=O)(=O)c2ccc(Cl)s2)c2ccccc2O1 (configuration not stated),-10,18,x,8,14,0,x
Cc1n[nH]c(C)c1CCOc1ccc(C(C)C)cc1,-15,2,96*,36,43,49*,30*
COc1ccc(N2CCC(CNC(=S)Nc3cc(C)cc(C)c3)C2)cc1 (configuration not stated),-5,8,7,3,35,-1,x
CCNc1nc(N)c(C(=O)c2ccc(Cl)s2)s1,-1,30,1,33,21,44*,41*
COc1ccc(C(=O)O/N=C(\N)c2ccccn2)cc1,72,17,4,34,49,42*,36*
O=C(Nc1cccc(Br)c1)c1ccc2c(c1)SC1=NS(=O)(=O)CCN12,5,8,x,11,10,0,x
Cc1c(C)c(C)c(S(=O)(=O)NCCC(=O)N2CCN(Cc3ccc(C#N)cc3)CC2)c(C)c1C,-15,9,x,9,4,3,x
CC(C)(C)C(=O)Nc1nnc(-c2ccncc2)o1,-18,4,-6,20,4,-8,x
CCOC(=O)c1ccc(NC(=O)C2COc3ccccc3O2)cc1 (configuration not stated),5,32,-2,22,38,-4,x
S=C(NCc1ccc(Cl)cc1)Nc1ccccc1,-4,4,3,32,24,42*,30
CSC1=NC(=O)/C(=C/c2ccc(SC)cc2)S1,x,16,-1,24,24,49*,21
NC(=O)c1ccc(NC(=O)c2ccc(CN3CCOCC3)cc2)cc1,-3,2,-9,5,7,43*,-3
COc1cccc(NC(=O)Nc2ccc(Cc3ccncc3)cc2)c1,-11,16,-19,33,26,44*,-2
Cc1ccc(C(=O)c2oc3ccccc3c2N)cc1,-28,22,1,33,8,47*,29
CCCCOc1ccc(C(=O)NCC(=O)NCC(c2ccc(F)cc2)N2CCOCC2)cc1 (configuration not stated),30,15,4,-6,-3,2,x
CC(C)CC(OC(=O)c1nsc(Cl)c1Cl)C(=O)NC1CCCC1 (configuration not stated),-22,17,13,24,35,0,x
COc1ccccc1Nc1nc(Cl)nc(NC(C)(C)C)n1,-33,-29,0,33,18,42*,23
NC(=O)c1ccccc1NC(=O)CC12CC3CC(CC(C3)C1)C2,-3,-6,2,34,42,15,x
O=c1c2cc(N3CCOCC3)ccc2[nH]c(=S)n1CCCN1CCN(c2ccccc2F)CC1,x,14,x,26,16,47*,24*
Cn1cccc1/C=C1\CCc2ccccc2C1=O,33,22,19,8,35,13,x
SMILES,PfHsp90 yeast 2,NALP3 yeast inh,SKKanGAS inh,tim10-1 inh,tim23-1 inh,TIM10 inh,tim10 confirm
S=C(NCCc1ccccc1)N/N=C/c1ccc(Cl)cc1,-7,17,65*,12,42,41*,33*
Cc1cc(C(F)F)n2nc(C(=O)Nc3ccccc3F)nc2n1,-17,23,8,-20,-4,64*,-8
Cc1cc(/C=C2\NC(=S)N(C)C2=O)ccc1N1CCCC1,-19,34,17,30,-15,42*,40*
Cc1ccc(Nc2nc(-c3sc(C)nc3C)cs2)cc1,-43,31,1,23,48,46*,49*
N/C(=N\OC(=O)c1ccc(Cl)cc1)c1ccccn1,x,14,6,37,48,62*,47*
C/C(=C\c1ccccc1)C(=O)Nc1ccc(Cl)cn1,-7,-4,-3,8,30,-2,x
O=C(Nc1ccc(Cl)cc1)P(=O)(O)c1ccccc1,21,x,x,x,x,x,x
CC1(C)CC2CC(C)(CN2S(=O)(=O)c2ccc(N)cc2)C1 (configuration not stated),33,-7,-4,39,40,54*,28
O=C(c1ccco1)N1c2ccccc2Sc2ccccc21,-10,-11,21,-15,-9,12,x
Cc1ccc(C(=O)C(C)N(C(=O)c2ccc(Cl)cc2Cl)N2C(=O)CCCC2=O)cc1 (configuration not stated),14,11,-17,21,12,24,x
CC(=O)Nc1cccc(Oc2nc(-c3ccccn3)nc3ccccc23)c1,-12,5,-4,36,28,45*,33*
O=C(Oc1ccc(OC(=O)c2ccco2)c(S(=O)(=O)c2ccc(Cl)cc2)c1)c1ccco1,-53,6,1,25,32,49*,-6
CCOC(=O)/C(C#N)=C/c1cn(CCOc2ccccc2)c2ccccc12,4,18,5,13,6,-9,x
CCCCN(CCCC)C(=S)NC(=O)c1ccccc1Cl,2,29,-7,39,44,48*,-16
CCCc1cc(=O)[nH]c(SCC(=O)N2CCc3ccccc32)n1,-3,6,x,16,8,1,x
c1ccc(N2CCN(c3nc(-c4ccccn4)nc4ccccc34)CC2)cc1,-15,38,100*,15,-7,40*,5
CCOc1ccc2ccccc2c1C1NC(=O)N(C)C(C)=C1C(=O)OCCOC (configuration not stated),-18,4,12,17,22,7,x
O=C(Nc1ccc(F)cc1F)N1CCN(CCc2ccccc2)CC1,9,4,2,1,7,2,x
COC(=O)NC(C)N1C(=O)C2C3C=CC(C3)C2C1=O (configuration not stated),3,16,0,-4,-10,-15,x
CC(C)(C)C(=O)NC(=S)NNC(=O)c1ccncc1,-28,24,-3,15,-15,6,x
